# Screens deposited in PubChem by National Center for Advancing Translational Sciences (NCATS).
# Shown are actives, neighbours in structure and some others; about 7.3% of the full set was active somewhere.
# NPC1 promoter act: activates the NPC1 promoter; Huh7 NPC1 promoter luciferase reporter, 24 h; Potency, µM (top dose mostly 9.22 µM), usual class: activators; 320,000 tested, 2.4% active; AID 485313; also: nearly all actives have a fitted effect of over 60% in size
#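 Quantitative HTS used a cell-based reporter: Huh7 cells stably bearing the NPC1 promoter upstream of luciferase were treated with compounds for 24 h, and promoter activation was read as luminescence.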
# ELG1 genotox: genotoxicity induction in ELG1-luciferase HEK293T cells; HEK293T ELG1-luciferase reporter, luminescence, 16 h; Potency, µM (top dose mostly 46 µM), actives largely listed as activators; 330,000 tested, 1.3% active; also: nearly all actives have a fitted effect of over 60% in size
#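 Quantitative HTS format in 1536-well plates. HEK293T ELG1-luciferase reporter cells receive test compound and are incubated 16 hr at 37 °C, 5% CO2; ONE-Glo added, 30 min room temperature, then luminescence read.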
# FLuc modulator: inhibits or activates purified firefly luciferase, miR-21 counter-screen | P08659 | purified FLuc, Km substrates, luminescence inhibition | Potency, µM (titrated, usually from 57.5 µM), hits mostly inhibitors | 360,000 tested, 6.9% active | AID 588342; also: nearly all actives have a fitted effect of over 55% in size
# Target sequence (P08659 whole entry, looked up): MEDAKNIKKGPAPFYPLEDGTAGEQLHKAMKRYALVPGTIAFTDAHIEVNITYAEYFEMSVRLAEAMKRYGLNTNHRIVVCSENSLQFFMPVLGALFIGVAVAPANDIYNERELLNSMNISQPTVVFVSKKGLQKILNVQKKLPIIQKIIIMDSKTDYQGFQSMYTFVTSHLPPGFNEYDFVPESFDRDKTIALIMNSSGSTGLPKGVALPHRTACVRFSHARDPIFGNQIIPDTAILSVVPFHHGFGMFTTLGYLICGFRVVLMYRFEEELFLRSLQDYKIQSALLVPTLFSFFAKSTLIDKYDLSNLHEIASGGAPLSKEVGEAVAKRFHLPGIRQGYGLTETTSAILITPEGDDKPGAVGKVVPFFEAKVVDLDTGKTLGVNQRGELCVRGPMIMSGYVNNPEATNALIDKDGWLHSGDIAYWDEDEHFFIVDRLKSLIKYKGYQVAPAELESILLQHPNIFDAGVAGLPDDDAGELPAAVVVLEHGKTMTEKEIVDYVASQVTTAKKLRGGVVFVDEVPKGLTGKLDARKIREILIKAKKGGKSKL
#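 Purified P. pyralis luciferase (10nM final) with 10uM D-luciferin and 10uM ATP (Km levels) in 50mM Tris acetate pH 7.5, 10mM Mg acetate, 0.01% Tween-20, 0.05% BSA; qHTS 6-point titration, ~60 µM downward; luminescence read.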
# Rab9 promoter act: activators of Rab9 promoter; Potency, µM (doses to about 9.22 µM), hits mostly activators; Huh7 Rab9 promoter-luciferase reporter, luminescence, 24 h; 320,000 tested, 2.8% active; also: nearly all actives have a fitted effect of over 60% in size
#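 Luminescence read-out: Huh7 cells stably expressing Rab9-luciferase, treated 24 h with compound at 37 °C, then lysed with luciferase reagent for 10 min at ambient before reading.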
# SMN2 splice enh: SMN2 splice variant enhancement; AID 1458; Potency, µM (top dose mostly 46.1 µM), hits mostly activators; HEK293 SMN2-luciferase splicing reporter, luminescence, 30-36 h; 210,000 tested, 2.8% active; also: nearly all actives have a fitted effect of over 55% in size
#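 HEK293 cells carry an SMN2 […]–luciferase reporter in which exon 7 inclusion puts luciferase in frame. Cells were plated 10-12 h before compound addition, then incubated 30-36 h at 37C. ONE-Glo luminescence was read; sodium butyrate at 4.5 mM final served as control.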
# Luc counter: Kinase-Glo luciferase inhibition (counter-screen). Q27757. Kinase-Glo luciferase, ATP luminescence, 8 min. Potency, µM (titrated, usually from 38.3 µM), most hits filed as inhibitors. 200,000 tested, 0.28% active. AID 1379; also: nearly all actives have a fitted effect of over 60% in size
#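 Recombinant Kinase-Glo luciferase, 10 uM ATP (linear range), luciferin; imidazole pH 7.2 / KCl / MgCl2 / Tween / BSA buffer; 8 min RT; luminescence.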
# A number is an active result; 0 = inactive; ? = inconclusive; - = not tested or not shown; [ ] = another dose, or the depositor's remark. Calls follow the shape of the dose curve; as a rule, active = well fitted curve in the direction sought with a large enough effect; inconclusive = small, poorly fitted or top-dose-only effect, or another doubt; inactive = no such curve, though single readings can be large; an effect the other way counts as inactive or inconclusive.
SMILES,NPC1 promoter act,ELG1 genotox,FLuc modulator,Rab9 promoter act,SMN2 splice enh,Luc counter
COc1cccc(Nc2nc(-c3sc(N)nc3C)cs2)c1,0,?,13.5µM,?,?,0
O=C(Nc1ccccc1C(=O)N/N=C/c1ccc(O)cc1)c1ccccc1,?,0,0.15µM,?,-,-
Cc1cccc(NC(=O)CSc2ncc3c(n2)-c2ccccc2N(Cc2ccc(F)cc2)S3(=O)=O)c1C,-,-,0,-,-,-
C[C@@H](C[C@H](N)C(=O)O)C(=O)O,-,-,-,-,0[9.22 µM],0[7.66 µM]
COc1ccc(-c2cc(C(=O)Nc3ccccc3)on2)cc1,0,?,0.54µM,0,?,?
O=C(NNc1c2ccccc2nc2ccccc12)c1cccc(O)c1,0,0,24µM,0,0,0
O=C(CC1C(=O)N(c2ccccc2)C(=O)N1Cc1ccc(F)cc1)Nc1cccc(F)c1 (stereo not given),-,-,0,-,-,-
O=C(NC1CC1)c1sc2cc([N+](=O)[O-])ccc2c1Cl,0,0,?,0,0,0
O=C(NCCc1ccccc1)c1ccc(CSc2nc3ccncc3n2Cc2ccccc2F)cc1,-,-,0,-,?,-
CC(=O)Nc1ccc(SC[C@H](CC(C)C)N2CCN(CC(C)C)CCC2=O)cc1,0,0,0,0,-,-
Cc1ccc2nc(-c3ccncc3)[nH]c2c1,2.2µM,12µM,8.5µM,?,-,-
CCN1C(=O)C(Cc2nc3ccccc3c(=O)n2-c2cccc(C)c2)c2ccccc21 (stereo not given),-,-,0,-,0,-
N#Cc1cccc(NC(=O)N2CCCC3(CCN(C(=O)c4cnccn4)CC3)C2)c1,-,-,-,-,0,0
COc1cccc(Nc2nc(-c3sc(NC(=O)c4ccco4)nc3C)cs2)c1,0,0,23.9µM,0,0,0
CC1Oc2ccccc2C=C1/C=N\NC(=O)c1cccnc1 (stereo not given),0,?,16.9µM,0,-,-
CC(C)c1ccc(O)c(NC(=O)c2ncn[nH]2)c1,0,0,?,0,0,0
O=C(/C=C/c1ccc2ccccc2n1)c1cc(Br)ccc1O,0,0,8.49µM,0,-,-
CCc1sc(C(=O)Nc2ccc(NC(C)=O)cc2)cc1C,0,?,0,0,0,0
CC(=O)Nc1sc(N/N=C\c2ccccc2)nc1-c1cccs1,0,?,19µM,0,0,0
Cc1ccc(C(=O)O)c(C(=O)Nc2nc(C)cs2)c1,0,0,0,0,0,0
COC(=O)c1sc(NC(=S)NC(=O)c2ccccc2Cl)nc1C,?,?,6.7µM,?,0,0
CCc1nnc(SCc2cccc(Cl)c2)c2cc3sccc3n12,-,-,0,-,0,-
CC(C)C/C=C1\CCc2c([nH]c3ccccc23)C1=O,0,?,?,2.82µM,-,0
COC(=O)CNC(=O)c1cccc(-c2ccc(OC)cc2)c1,0,0,19µM,0,0,0
CC(=NC1CCCCC1)C1=C(O)c2ccccc2C1=O,2.82µM,?,3.38µM,2.82µM,15.8µM,0
SMILES,NPC1 promoter act,ELG1 genotox,FLuc modulator,Rab9 promoter act,SMN2 splice enh,Luc counter
O=C(Nc1n[nH]c(C2CCCCC2)n1)C1CCCCC1,0,21µM,0,0,0.11µM,0
Cn1c(C(=O)NCCCN2CCCCCC2)cc2c(=O)n(C)c3ccccc3c21,0,?,0,0,12.6µM,0
CCOc1cc(-c2c(C#N)c(N)nc3c2CCc2ccccc2-3)ccc1O,0,0,0,0,13µM,0
Cc1cccc(CCNC(=O)c2ccc3c(c2)nc2n3CCOC2)c1,-,-,15.1µM,-,-,-
O=C(c1cc(-c2ccc(Cl)c(Cl)c2)on1)N1CCCCCC1,2µM,?,4.78µM,2.82µM,-,-
CCOC(=O)c1ccc(NC(=O)C2Cc3ccccc3C(=O)O2)cc1 (stereo not given),-,-,0,-,0,-
CC(=O)c1ccc(NC(=O)c2cc3c(=O)oc4ccc(C)cc4c3s2)cc1,-,-,0,-,0,-
Cc1ccc(Nc2ccc(-n3ccnc3)nn2)cc1C,0,0,16.9µM,0,0,0
O=C(/C=C/c1cccs1)Nc1nncs1,?,0,17µM,?,-,-
O=C(N=C1N=C2C=CC(Br)=CN2Cc2ccccc21)c1ccc([N+](=O)[O-])cc1[N+](=O)[O-],3.5µM,?,12µM,3.5µM,-,-
COc1cccc2sc3ccc(C#CC4(O)CCCCC4)cc3c(=O)c12,1.6µM,?,2.1µM,2.8µM,-,-
COc1ccc(O)c(-c2cc(-c3ccccc3Cl)[nH]n2)c1,0,?,10.7µM,0,-,-
COc1ccc(C(=O)N/N=C/c2ccc(OC)c(COc3ccccc3)c2)cc1,0,0,0,0,-,-
